From publication PMC8384837, “Expanding the binding specificity for RNA recognition by a PUF domain”
Substitutions are numbered along the chain they refer to.

Key:
Assay in all cases: yeast three-hybrid, YBZ-1, SC-Leu-His + 0.5 mM 3-AT, 4 days
Details in all cases: tags: N-Gal4 AD-HA kept; label: inside an RPR1-promoter hybrid RNA with tandem MS2 sites; ssRNA
PUM1 PUF domain R4-EHA = PUM1 PUF domain R4-EHA (Homo sapiens, UniProt Q14671 828-1176, N971E;Q975A)
Procedure, shortened: (§1)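 Sequencing with Illumina followed PCR amplification of the repeat regions from transformants grown four days on SC-Leu (input) or SC-Leu-His + 0.5 mM 3-AT (selection). The transformants were strain YBZ-1 with a LexA–MS2 coat fusion and a HIS3 reporter, carrying Pumilio-1 PUF domain libraries and matching RNA elements. The interaction score is the log change in variant frequency from input to selection, computed in log2 with a pseudocount of 1 for absent variants.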

PUM1 PUF domain R1-RGN = PUM1 PUF domain R1-RGN (Homo sapiens, UniProt Q14671 828-1176, S863R;R864G;Q867N)
Procedure, shortened: as §1

PUM1 PUF domain R4-VMC = PUM1 PUF domain R4-VMC (Homo sapiens, UniProt Q14671 828-1176, N971V;H972M;Q975C)
Procedure, shortened: as §1

PUM1 PUF domain R4-VNV = PUM1 PUF domain R4-VNV (Homo sapiens, UniProt Q14671 828-1176, N971V;H972N;Q975V)
Procedure, shortened: as §1

PUM1 PUF domain R8-GFK = PUM1 PUF domain R8-GFK (Homo sapiens, UniProt Q14671 828-1176, N1122G;Y1123F;Q1126K)
Procedure, shortened: as §1

PUM1 PUF domain R8-SWE = PUM1 PUF domain R8-SWE (Homo sapiens, UniProt Q14671 828-1176, N1122S;Y1123W;Q1126E)
Procedure, shortened: as §1

PUM1 PUF domain R3-RAA = PUM1 PUF domain R3-RAA (Homo sapiens, UniProt Q14671 828-1176, C935R;R936A;Q939A)
Procedure, shortened: as §1

PUM1 PUF domain R6-VYH = target: T1, PUM1 PUF domain R6-VYH (Homo sapiens, UniProt Q14671 828-1176, N1043V;Q1047H)
T1 sequence: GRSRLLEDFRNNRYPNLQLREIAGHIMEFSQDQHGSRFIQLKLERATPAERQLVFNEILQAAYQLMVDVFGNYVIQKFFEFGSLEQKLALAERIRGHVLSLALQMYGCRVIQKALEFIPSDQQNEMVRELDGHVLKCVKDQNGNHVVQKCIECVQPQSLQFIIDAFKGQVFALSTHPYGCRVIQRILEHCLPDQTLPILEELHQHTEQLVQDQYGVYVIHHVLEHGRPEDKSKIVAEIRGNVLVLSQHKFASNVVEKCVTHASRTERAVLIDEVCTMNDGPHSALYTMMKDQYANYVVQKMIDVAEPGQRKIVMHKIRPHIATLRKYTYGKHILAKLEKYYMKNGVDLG
Procedure, shortened: as §1

PUM1 PUF domain R1-KAV = PUM1 PUF domain R1-KAV (Homo sapiens, UniProt Q14671 828-1176, S863K;R864A;Q867V)
Procedure, shortened: as §1

PUM1 PUF domain R5-GKH = PUM1 PUF domain R5-GKH (Homo sapiens, UniProt Q14671 828-1176, C1007G;R1008K;Q1011H)
Procedure, shortened: as §1

PUM1 PUF domain R5-RYT = PUM1 PUF domain R5-RYT (Homo sapiens, UniProt Q14671 828-1176, C1007R;R1008Y;Q1011T)
Procedure, shortened: as §1

PUM1 PUF domain R5-NDG = PUM1 PUF domain R5-NDG (Homo sapiens, UniProt Q14671 828-1176, C1007N;R1008D;Q1011G)
Procedure, shortened: as §1

[1] = target: T2, PUM1 PUF domain R6-SWD R7-NPG (Homo sapiens, UniProt Q14671 828-1176, N1043S;Y1044W;Q1047D;S1079N;N1080P;E1083G)
T2 sequence: T1 sequence with V216S, Y217W, H220D, S252N, N253P, E256G
Procedure, shortened: as §1

PUM1 PUF domain R2-AWH = PUM1 PUF domain R2-AWH (Homo sapiens, UniProt Q14671 828-1176, N899A;Y900W;Q903H)
Procedure, shortened: as §1

PUM1 PUF domain R2-LFA = PUM1 PUF domain R2-LFA (Homo sapiens, UniProt Q14671 828-1176, N899L;Y900F;Q903A)
Procedure, shortened: as §1

PUM1 PUF domain R5-RFI = PUM1 PUF domain R5-RFI (Homo sapiens, UniProt Q14671 828-1176, C1007R;R1008F;Q1011I)
Procedure, shortened: as §1

PUM1 PUF domain R6-HFV = target: T3, PUM1 PUF domain R6-HFV (Homo sapiens, UniProt Q14671 828-1176, N1043H;Y1044F;Q1047V)
T3 sequence: T1 sequence with V216H, Y217F, H220V
Procedure, shortened: as §1

PUM1 PUF domain R6-MYL = target: T4, PUM1 PUF domain R6-MYL (Homo sapiens, UniProt Q14671 828-1176, N1043M;Q1047L)
T4 sequence: T1 sequence with V216M, H220L
Procedure, shortened: as §1

PUM1 PUF domain R4-LHW = PUM1 PUF domain R4-LHW (Homo sapiens, UniProt Q14671 828-1176, N971L;Q975W)
Procedure, shortened: as §1

PUM1 PUF domain R6-KFS = target: T5, PUM1 PUF domain R6-KFS (Homo sapiens, UniProt Q14671 828-1176, N1043K;Y1044F;Q1047S)
T5 sequence: T1 sequence with V216K, Y217F, H220S
Procedure, shortened: as §1

Sequence: GGCUAGAACUAGUGGAUCCCCCGGCGCCCGGCGGCUCGAGCCCGGGUAAGUGUAUAUAGUCUGCAUGCCGCCGGGCGCCAUGCCUGCAGGUCGACUCUAGAAAACAUG
- binding signal (PUM1 PUF domain R4-EHA): 2.96 log2 enrichment (interaction score)

Sequence: GGCUAGAACUAGUGGAUCCCCCGGCGCCCGGCGGCUCGAGCCCGGGUAAGUGUAAAUCGUCUGCAUGCCGCCGGGCGCCAUGCCUGCAGGUCGACUCUAGAAAACAUG
- binding signal (PUM1 PUF domain R1-RGN): 1.85 log2 enrichment (interaction score)

Sequence: GGCUAGAACUAGUGGAUCCCCCGGCGCCCGGCGGCUCGAGCCCGGGUAAGUGUACAUAGUCUGCAUGCCGCCGGGCGCCAUGCCUGCAGGUCGACUCUAGAAAACAUG
- binding signal (PUM1 PUF domain R4-VMC): 2.94 log2 enrichment (interaction score)
- binding signal (PUM1 PUF domain R4-VNV): 2.33 log2 enrichment (interaction score)

Sequence: GGCUAGAACUAGUGGAUCCCCCGGCGCCCGGCGGCUCGAGCCCGGGUAAGUGUAAAUGGUCUGCAUGCCGCCGGGCGCCAUGCCUGCAGGUCGACUCUAGAAAACAUG
- binding signal (PUM1 PUF domain R1-RGN): 0.76 log2 enrichment (interaction score)

Sequence: GGCUAGAACUAGUGGAUCCCCCGGCGCCCGGCGGCUCGAGCCCGGGUAAGCGUAAAUAGUCUGCAUGCCGCCGGGCGCCAUGCCUGCAGGUCGACUCUAGAAAACAUG
- binding signal (PUM1 PUF domain R8-GFK): 3.45 log2 enrichment (interaction score)
- binding signal (PUM1 PUF domain R8-SWE): 2.43 log2 enrichment (interaction score)

Sequence: GGCUAGAACUAGUGGAUCCCCCGGCGCCCGGCGGCUCGAGCCCGGGUAAGUGUAAUUAGUCUGCAUGCCGCCGGGCGCCAUGCCUGCAGGUCGACUCUAGAAAACAUG
- binding signal (PUM1 PUF domain R3-RAA): 3.66 log2 enrichment (interaction score)

Sequence: GGCUAGAACUAGUGGAUCCCCCGGCGCCCGGCGGCUCGAGCCCGGGUAAGUGAAAAUAGUCUGCAUGCCGCCGGGCGCCAUGCCUGCAGGUCGACUCUAGAAAACAUG
- binding signal (PUM1 PUF domain R6-VYH): 5.62 log2 enrichment (interaction score)

Sequence: GGCUAGAACUAGUGGAUCCCCCGGCGCCCGGCGGCUCGAGCCCGGGUAAGUGUAAAUUGUCUGCAUGCCGCCGGGCGCCAUGCCUGCAGGUCGACUCUAGAAAACAUG
- binding signal (PUM1 PUF domain R1-RGN): 2.37 log2 enrichment (interaction score)
- binding signal (PUM1 PUF domain R1-KAV): 2.36 log2 enrichment (interaction score)

Sequence: GGCUAGAACUAGUGGAUCCCCCGGCGCCCGGCGGCUCGAGCCCGGGUAAGUGUUAAUAGUCUGCAUGCCGCCGGGCGCCAUGCCUGCAGGUCGACUCUAGAAAACAUG
- binding signal (PUM1 PUF domain R5-GKH): 3.15 log2 enrichment (interaction score)
- binding signal (PUM1 PUF domain R5-RYT): 3.93 log2 enrichment (interaction score)
- binding signal (PUM1 PUF domain R5-NDG): 3.34 log2 enrichment (interaction score)

Sequence: GGCUAGAACUAGUGGAUCCCCCGGCGCCCGGCGGCUCGAGCCCGGGUAAGUUGAAAUAGUCUGCAUGCCGCCGGGCGCCAUGCCUGCAGGUCGACUCUAGAAAACAUG
- binding signal [1]: 5.9 log2 enrichment (interaction score)

Sequence: GGCUAGAACUAGUGGAUCCCCCGGCGCCCGGCGGCUCGAGCCCGGGUAAGUGUAAAAAGUCUGCAUGCCGCCGGGCGCCAUGCCUGCAGGUCGACUCUAGAAAACAUG
- binding signal (PUM1 PUF domain R2-AWH): 2.3 log2 enrichment (interaction score)
- binding signal (PUM1 PUF domain R2-LFA): 3.68 log2 enrichment (interaction score)

Sequence: GGCUAGAACUAGUGGAUCCCCCGGCGCCCGGCGGCUCGAGCCCGGGUAAGUGUGAAUAGUCUGCAUGCCGCCGGGCGCCAUGCCUGCAGGUCGACUCUAGAAAACAUG
- binding signal (PUM1 PUF domain R5-RFI): 3.33 log2 enrichment (interaction score)

Sequence: GGCUAGAACUAGUGGAUCCCCCGGCGCCCGGCGGCUCGAGCCCGGGUAAGUGUAAAUAGUCUGCAUGCCGCCGGGCGCCAUGCCUGCAGGUCGACUCUAGAAAACAUG
- binding signal (PUM1 PUF domain R6-HFV): 2.51 log2 enrichment (interaction score)
- binding signal (PUM1 PUF domain R5-RFI): 3.37 log2 enrichment (interaction score)
- binding signal (PUM1 PUF domain R4-VMC): 2.72 log2 enrichment (interaction score)
- binding signal (PUM1 PUF domain R5-RYT): 1.24 log2 enrichment (interaction score)
- binding signal (PUM1 PUF domain R6-MYL): 4.67 log2 enrichment (interaction score)
- binding signal (PUM1 PUF domain R4-LHW): 3.75 log2 enrichment (interaction score)
- binding signal (PUM1 PUF domain R6-KFS): 3.11 log2 enrichment (interaction score)
